Bioassay records: PubChem, National Center for Advancing Translational Sciences (NCATS)
Compounds with a hit are over-represented: about 15% of the library has one in this group of screens.
Sm TGR inh – S. mansoni TGR enzyme inhibition; purified TGR, DTNB reduction, TNB absorbance 405 nm; Potency, µM (doses to about 114 µM), inactives show at the top dose activity change, negative = inhibition, hits mostly inhibitors; Q962Y6; hit rate 3% among 360,000; further: potency means the concentration at half of the fitted maximal effect; on the % scale 0 is the no-effect control and ±100 the full control effect; nearly all actives have a fitted effect of over 60% in size
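First, TGR (20 nM dispensed) and NADPH were mixed with compound. Second, a 15 min room-temperature incubation followed. Third, further NADPH and then DTNB were added to start the reaction. Finally, TNB absorbance was monitored kinetically.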
Pf growth 48h – P. falciparum growth inhibition at 48 hours (one generation); P. falciparum luciferase growth in erythrocytes, 48 h; Potency, µM (doses to about 28.7 µM), without a hit: top-dose activity change, negative = inhibition, usual class: inhibitors; hit rate 5.9% among 310,000; AID 504832; further: potency means the concentration at half of the fitted maximal effect; on the % scale 0 is the no-effect control and ±100 the full control effect
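Compounds are pin-transferred into medium, infected erythrocytes (2% hematocrit, 0.1% parasitemia final) are added, and plates sit one parasite generation at 37 C in 5% CO2. Detection reagent is then added and luminescence measured.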
SARS PLP yeast – blocks SARS-CoV papain-like protease in a yeast assay; S. cerevisiae expressing SARS-CoV PLpro, growth rescue; Potency, µM (highest dose often 32.9 µM), for inactives: at the top dose activity, positive = growth rescue, hits mostly activators; hit rate 0.19% among 330,000; calls by dose curve; further: potency means the concentration at half of the fitted maximal effect; 0% is about no effect; nearly all actives have a fitted effect of over 55% in size
HCV inh – inhibitors of hepatitis C virus infection. Huh7.5.1 HCVcc-Cre infection, luciferase reporter, 44 h. AID 651820. Potency, µM (top dose mostly 41.8 µM), inactives show at the highest dose activity change, negative = inhibition, most hits filed as inhibitors. hit rate 3.4% among 340,000; further: potency means the concentration at half of the fitted maximal effect; on the % scale 0 is the no-effect control and ±100 the full control effect
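After 44 h co-culture of compound, cells and HCVcc-Cre (~0.5 moi), substrate is added for 15 min at room temperature and luciferase measured over 15 sec. Cells were seeded at 1,000/well and pre-cultured 4 h.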
HCMV inh – human cytomegalovirus inhibition; HFF cells, HCMV-luciferase reporter, 72 h; active compounds read low; activity change, negative = inhibition, % at 57.5 µM; hit rate 4.5% among 410,000; in the data active means activity change below about -60%; inconclusive means no clear call, values can overlap the other calls; inactive means above about -39%; further: on the % scale 0 is the no-effect control and ±100 the full control effect
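Screen run at 2 compound doses on HFFs infected with reporter HCMV, MOI 1 PFU/cell. Luciferase activity from cell lysates at 72 h post infection gave inhibition relative to buffer-only and Salinomycin wells.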
Pf growth 96h – P. falciparum growth inhibition at 96 hours. P. falciparum luciferase reporter growth, 96 h. Potency, µM (doses to about 28.7 µM), for the others: at the top dose activity change, negative = inhibition, actives largely listed as inhibitors. hit rate 6.9% among 320,000; further: potency means the concentration at half of the fitted maximal effect; on the % scale 0 is the no-effect control and ±100 the full control effect
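96 h incubation, 37 C, 5% CO2, of luciferase-reporter P. falciparum-infected RBCs (2% hematocrit, 0.05% parasitemia final) with test compounds; endpoint luminescence.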
* hit, by the source's call; i = inactive; ? = inconclusive; nt = no result shown; [ ] = remark or other dose. Unless noted, the call rests on the fitted dose curve; in most records, active means well fitted curve in the direction sought with a large enough effect; inconclusive means small, poorly fitted or top-dose-only effect, or another doubt; inactive means no such curve, though single readings can be large; an effect the other way counts as inactive or inconclusive.

SMILES	Sm TGR inh	Pf growth 48h	SARS PLP yeast	HCV inh	HCMV inh	Pf growth 96h
O=C(NC1CCCCC1)c1ccc(CS(=O)Cc2ccccc2Cl)o1 (configuration not stated)	45µM*	-24%	0%	-11%	-3	-20%
CCN1CCN(c2ccc(S(=O)(=O)N3CCCCC3)cc2NC(=O)c2ccc(OC(F)F)cc2)CC1	-2%	?	4%	?	-15	?
COC(=O)c1ccc(CC2(C)C(=O)Nc3ccc(OC(F)(F)F)cc32)o1 (configuration not stated)	nt	nt	nt	nt	-9	nt
CCOC1(C)OCC(=O)[C@]2(CCC3C4CCC5=CC(=O)C=CC5(C)C4C(=O)CC32C)O1 (some centres not stated)	3%	10µM*	27%	13%	45	?
COC(=O)[C@]12CCCCC=C1N(Cc1ccco1)C(=O)[C@H](CC(=O)NCc1ccccc1)C2	nt	nt	nt	nt	14	nt
COc1ccc(OC)c(NC(=O)C(C)Oc2ccc(Br)cc2)c1 (configuration not stated)	18%	?	-4%	11µM*	?	?
O=C(O)c1cccc(NC(=O)c2ccccc2NC(=O)c2ccccc2F)c1	-13%	25%	-2%	0.89µM*	33	-11%
CNC(=O)CC12CC3CC(CC(C3)C1)C2	-1%	nt	?	25%	12	27%
S=c1[nH]c(-c2ccccc2)cn1/N=C/c1ccc(Br)cc1	10%	?	14%	5%	-29	?
COc1cc(C=C2C(=O)NC(=O)NC2=O)cc(OC)c1OC	0%	11%	1%	19%	27	?
COc1cc(OC)c(NC(=O)c2sc3ncn(CC(=O)N4CCOCC4)c(=O)c3c2C)cc1Cl	-8%	?	-1%	-20%	-13	?
COc1ccc(Cc2noc(CN3CCN(Cc4cccc(Cl)c4)CC3)n2)cc1OC	-25%	?	-1%	?	-37	8.3µM*
O=C(c1cccc(Cl)c1)N1CCC(N2CCC(C(=O)N3CCCC3)CC2)CC1	1%	?	24%	?	?	15µM*
COc1ccccc1Cn1c(=S)[nH]c2cc(C(=O)NCCN3CCOCC3)ccc2c1=O	1%	10µM*	-11%	?	-17	-93%
Cc1cccc(C(=O)O/N=C/c2c(N3CCOCC3)n(C)c3ccccc23)c1	13%	6.6µM*	-27%	nt	nt	1.9µM*
Cc1cc(OCC(=O)Nc2ccc(CN3CCOCC3)cc2)c2c(C)c(C)c(=O)oc2c1	-8%	?	-3%	11µM*	49	?
CN(C)S(=O)(=O)N1CCN(CC(=O)Nc2ccc(F)cc2)CC1	8%	0%	-2%	1%	23	?
CC[n+]1c(C=C2C=C(C)OC(C)=C2)sc2ccccc21	2%	?	-2%	2.5µM*	-98*	?
CC(C)(C)c1nnc(N/N=C/c2ccccc2)n(N)c1=O	8%	-2%	-19%	11%	-8	1%
CCOC(=O)C1C(=O)C(C(=O)OCC)C(c2cccnc2)NC1c1cccnc1 (configuration not stated)	25µM*	-20%	-1%	19%	-31	67%
CCn1c(SCCOc2ccc(Cl)cc2)nnc1-c1cccs1	-4%	?	-7%	-19%	-13	9.3µM*
CCOC(=O)CSc1nc2ccccc2c(=O)n1NC(=O)c1ccccc1	?	347%	2%	10%	110	7.4µM*
CC(=O)N=c1c(C#N)cc2c(=O)n3ccccc3nc2n1Cc1ccccc1	-9%	?	-12%	?	-32	8.3µM*
CC(=O)NC12CC3CC(C1)CC(C(=O)OCC(=O)Nc1ncc(Cl)cc1Cl)(C3)C2	?	?	-6%	-2%	68	12µM*
O=C(NCc1ccncc1)c1csc(N2CCN(Cc3cccc(C(F)(F)F)c3)C2=O)n1	nt	nt	nt	nt	-13	nt
SMILES	Sm TGR inh	Pf growth 48h	SARS PLP yeast	HCV inh	HCMV inh	Pf growth 96h
Cc1ccc(C(=O)Sc2cccccc2=O)cc1	?	4.1µM*	-12%	-11%	-99*	2.9µM*
COc1cc(/C=C/C(=O)OCC(=O)NCCN2C(=O)CSC2=O)ccc1OCC#N	-6%	?	-1%	19%	-31	10µM*
Cc1cc(CNC(=O)CC2C(=O)NCCN2CC(c2ccccc2)c2ccccc2)on1 (configuration not stated)	?	1%	1%	12%	0	15µM*
CCOC(=O)c1cccc(NC(=O)CCS(=O)(=O)c2ccc3c(c2)CC(=O)N3C)c1	-11%	nt	nt	nt	-3	nt
Cc1cccc(N2CCN(C(=O)c3[nH]c(C(F)(F)F)nc3-c3ccccc3)CC2)c1C	nt	nt	nt	nt	-87*	nt
OCCC#Cc1ccc(F)c(-c2noc3ccccc23)c1	nt	nt	nt	nt	-10	nt
CCCC[C@@H]1CCCO[C@@](C(=O)NCc2ccccn2)(C(F)(F)F)C1	nt	nt	nt	-2%	17	nt
COc1ccc(S(=O)(=O)N2CCC(C(=O)NCCC(=O)Nc3ccc(Cl)cc3)CC2)cc1	8%	-4%	10%	5%	7	?
COc1nc2ccccc2nc1OC	-4%	43%	1%	4%	-35	5%
COc1ccc(Cl)cc1NC(=O)C/C(C)=N/NC(=O)c1ccccc1Cl	-27%	-9%	-1%	8%	86	13µM*
CC(C)c1ccccc1NC(=O)COC(=O)CCN1C(=O)/C(=C\C=C\c2ccccc2)SC1=S	-9%	?	9%	3%	-86*	?
O=C(Nc1ccc(NC(=O)c2ccc(Cl)cc2Cl)cc1)c1cccs1	-3%	6%	1%	-22%	-30	?
CC(C)c1ccc(CN2C(=O)C(n3ccc4ccccc43)c3cc(F)ccc32)cc1 (configuration not stated)	nt	nt	nt	nt	3	nt
C=C(C)COc1ccc(-c2[nH]ncc2-c2ccc(OC)c(OC)c2)c(O)c1	4%	1.9µM*	?	2µM*	?	2.3µM*
COc1ccc(N2CCN(c3nc(NC(C)(C)C)nc(N4CCCCC4)n3)CC2)cc1	-7%	1.9µM*	-3%	?	-33	nt
CC(C)Oc1ccc(Nc2cc3c(cn2)cc(-c2cnn(C)c2)n3C)cc1	nt	nt	nt	nt	9	nt
